Assay results from PMC10668032, “Altered binding affinity of SIX1-Q177R correlates with enhanced WNT5A and WNT pathway effector expression in Wilms tumor”.
The full ranking holds about 33,000 sequences; the median of “e-score” is about -0.05, and the highest 2% start at about 0.38. Only a selection was taken, and the highest values are over-represented in it overall.

Biological target: T1, SIX1-Q177R homeodomain (human, UniProt Q15475 108-198, Q177R)
T1 sequence: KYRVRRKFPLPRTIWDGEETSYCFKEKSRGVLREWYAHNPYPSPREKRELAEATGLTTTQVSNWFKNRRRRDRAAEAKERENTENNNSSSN
Experiment: universal protein binding microarray; Universal all-10-mer PBM (8x60K, AMADID 030236), 300 nM GST-tagged protein, Alexa Fluor 488 anti-GST; buffer, salt, pH and temperature not stated (as in Berger); high values mean tight binding
Conditions: protein: ivt; tags: N-terminal GST; dsDNA, one strand shown
Outline: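 Duplicate protein binding microarrays (universal 'all 10-mer', 8×60K format) were incubated with GST-tagged homeodomains at 300 nM final concentration. Binding was quantified as 8-mer E-scores with the Universal PBM Analysis Suite.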

| Sequence | binding signal [E-score] |
| --- | --- |
| ACTGGCAC | 0.152 ± 0.00487 |
| ACCTATAA | 0.177 ± 0.008 |
| ACACGCGG | 0.402 ± 0.00628 |
| ACCGCGTG | 0.246 ± 0.00416 |
| CACCTACC | 0.2673 ± 0.000516 |
| CTAAGACA | 0.2225 ± 0.00145 |
| CACCAGGC | 0.336 ± 0.016 |
| CGTGTTAG | 0.38 ± 0.00955 |
| ATAACACC | 0.479 ± 0.0087 |
| AGGATACT | 0.167 ± 0.0416 |
| AGACCCCT | 0.155 ± 0.0162 |
| CACCTACG | 0.232 ± 0.0231 |
| ACACTTTA | 0.343 ± 0.037 |
| CACTATCC | 0.196 ± 0.0388 |
| ACTCCGGG | 0.2895 ± 0.00256 |
| CCAGTTTA | 0.227 ± 0.00151 |
| CGCACACC | 0.395 ± 0.0298 |
| GGTGTTGA | 0.4626 ± 0.00453 |
| GAGTCACA | 0.26 |
| ACGCCCAA | 0.176 ± 0.019 |
| ATGGTACA | 0.18 ± 0.0214 |
| ACACGCGC | 0.363 ± 0.0139 |
| CGCCGTGC | 0.188 ± 0.0146 |

| Sequence | binding signal [E-score] |
| --- | --- |
| AGCAGGTG | 0.335 ± 0.0234 |
| ACCCGCCC | 0.243 ± 0.0168 |
| ATCCACAC | 0.297 ± 0.0245 |
| CACCGTTA | 0.24 ± 0.0265 |
| ACACCAGG | 0.472 ± 0.00716 |
| GGTATCAC | 0.3993 ± 0.00177 |
| CGGGATCC | 0.209 ± 0.0344 |
| TCCTTACA | 0.222 ± 0.0176 |
| GGGATACA | 0.234 ± 0.00449 |
| GTTCAGAA | 0.18 ± 0.0199 |
| AGTTCGAA | 0.156 ± 0.011 |
| ACGTACCC | 0.202 ± 0.00673 |
| CGCTCTAC | 0.157 ± 0.026 |
| AGTGTGTA | 0.285 ± 0.00827 |
| AACACGGG | 0.432 ± 0.00733 |
| GCTGAACA | 0.169 ± 0.0308 |
| TGTGTGAA | 0.187 ± 0.0245 |
| ACCCACCC | 0.276 ± 0.0223 |
| AACACCAG | 0.4653 ± 0.00151 |
| ACTGACCC | 0.213 ± 0.011 |
| ACACTATC | 0.342 ± 0.0149 |
| CCACACAC | 0.271 ± 0.0195 |
| ACGGTGTA | 0.4693 ± 0.00139 |

| Sequence | binding signal [E-score] |
| --- | --- |
| CCCCGCTA | 0.199 ± 0.0313 |
| TACCAACA | 0.167 ± 0.0345 |
| CACCGAAA | 0.329 ± 0.00917 |
| CCGGGATC | 0.164 ± 0.0362 |
| CCCCAAAC | 0.197 ± 0.0113 |
| ACGCGCAG | 0.175 ± 0.0335 |
| ATACCCGA | 0.241 ± 0.0123 |
| CACCATGA | 0.289 ± 0.0156 |
| CGTGTTTC | 0.339 ± 0.0138 |
| CTTTCACA | 0.24 ± 0.00834 |
| CACGGGAG | 0.17 ± 0.0204 |
| CTTTGCAC | 0.16 ± 0.0373 |
| CGAGTACA | 0.28 ± 0.0111 |
| GCGTTACA | 0.201 ± 0.00911 |
| CCCCCTAC | 0.267 ± 0.031 |
| CGTCCTAC | 0.182 ± 0.018 |
| ACGTGTCG | 0.383 ± 0.00518 |
| AGAGTACA | 0.186 ± 0.00263 |
| GGCGAGGA | 0.174 ± 0.0324 |
| CACTAGCC | 0.177 ± 0.031 |
| ATTACTCC | 0.287 ± 0.0213 |
| ACTCCTCC | 0.213 ± 0.0626 |
| CACGACGC | 0.151 ± 0.0468 |

| Sequence | binding signal [E-score] |
| --- | --- |
| GCCAACAC | 0.3693 ± 0.00257 |
| ACCCCCGT | 0.273 ± 0.0189 |
| CACTCCCG | 0.1824 ± 0.000608 |
| CGGGGTCA | 0.269 ± 0.0255 |
| CGGGGTAA | 0.235 ± 0.0071 |
| CACCATGG | 0.343 ± 0.0218 |
| GACTCCCC | 0.161 ± 0.0189 |
| GACACCCA | 0.479 ± 0.00732 |
| ATACCTAC | 0.224 ± 0.0121 |
| AGTACCCA | 0.175 ± 0.0132 |
| ACACTTGC | 0.363 ± 0.0273 |
| GAGTGCTA | 0.152 ± 0.00664 |
| GATACACC | 0.469 ± 0.00549 |
| TCAGAACA | 0.228 ± 0.00667 |
| AGGACACC | 0.4835 ± 0.000969 |
| ATGCGACA | 0.198 ± 0.03 |
| GGTGCACC | 0.353 ± 0.00627 |
| CCACCTTC | 0.19 ± 0.00382 |
| AACACGGA | 0.372 ± 0.0198 |
| GGGTGTGA | 0.429 ± 0.0152 |
| CTCCCTAA | 0.165 ± 0.0334 |
| CCTAACAC | 0.404 ± 0.00657 |
| GTGCTCCA | 0.183 ± 0.0244 |

| Sequence | binding signal [E-score] |
| --- | --- |
| ACTCGGTG | 0.368 ± 0.00838 |
| AGACACGC | 0.346 ± 0.00786 |
| ACCCTTCA | 0.166 ± 0.0264 |
| CTATACAC | 0.379 ± 0.0172 |
| GGAGTACC | 0.218 ± 0.0355 |
| ACGGGATC | 0.197 ± 0.0102 |
| CGGTGTAG | 0.487 |
| AGCCACAC | 0.208 ± 0.0231 |
| GGGTAGGA | 0.213 ± 0.0147 |
| CCGACCGG | 0.172 ± 0.0141 |
| AGGTGTCG | 0.4794 ± 0.00471 |
| GGAACCCA | 0.181 ± 0.0136 |
| AGCTCGTG | 0.244 ± 0.0101 |
| CACGGTAC | 0.186 ± 0.0635 |
| AGTGCACC | 0.28 ± 0.00682 |
| GGGATCCC | 0.31 ± 0.0322 |
| ATCACACC | 0.442 ± 0.00795 |
| ACCCTACC | 0.193 ± 0.0205 |
| AGTCACAC | 0.326 ± 0.0101 |
